Reference: PubChem BioAssay (EPA / NIEHS)
Results filed as inconclusive are left out. Calls of active or inactive are those of the source. How the source made its calls, unless noted: active means hit-call score of the fitted dose curve at least 0.9, where 1 is the maximum; inactive means score below 0.9.

What was measured:
[1] = CCTE_Mundy_HCI_hNP1_Casp3_7: CCTE's Caspase-Glo 3/7 Assay in human neuroprogenitor cells for Apoptosis, Mundy Lab (AID 2284240)
Outline: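 Apoptosis is scored by activated caspase-3/7 luminescence in WA09-derived neural progenitor cells, measured 26.5 h after chemical dosing. Values represent gain of signal relative to DMSO vehicle.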

[2] = CCTE_Mundy_HCI_hNP1_CellTiter: CCTE's Cell Titer-Glo 2 Assay in human neuroprogenitor cells for Viability, Mundy Lab (AID 2284241; active means hit-call score of the fitted dose curve at least 0.9, where 1 is the maximum)
Outline: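 Human neural progenitor cells (hNP1, WA09-derived) were plated on poly-L-ornithine/laminin and grown 40 to 44 hours at 37 °C, 5% CO2 before chemical addition. Twenty-four hours later, ATP was measured by CellTiter-Glo luminescence; loss of signal versus DMSO indicates reduced viability.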

[3] = CCTE_Mundy_HCI_iCellGluta_NOG_NeuriteCount: CCTE's Neurite Outgrowth Assay in iCellGluta cells for Neurite Count, Mundy Lab (AID 2284342; active means hit-call score of the fitted dose curve at least 0.9, where 1 is the maximum;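 further: chemical exposure about 48 hours starting 2 hours after plating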)
[4] = CCTE_Padilla_ZF_Score.Craniofacial: CCTE's 144 Hour Post-fertilization zebrafish Assay Score for Craniofacial Malformation, Padilla Lab (AID 2284405)
Outline: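 Craniofacial defects were scored at 6 dpf by two blinded observers using stereomicroscopy. Exposure of wild-type embryos began at 6–8 hpf in sealed wells of 10% Hanks' solution at 26C, with chemical removed by rinsing at 5 dpf.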

[5] = CCTE_Padilla_ZF_Score.Edema: CCTE's 144 Hour Post-fertilization zebrafish Assay Score for Edema Malformation, Padilla Lab (AID 2284406)
Outline: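 Edema scored at 6 dpf by two blinded observers under a stereo microscope, in single outbred wild-type larvae exposed from 6-8 hpf in sealed wells (Hanks', 26C, 14:10 h light) and chemical-free after a 5 dpf rinse.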

[6] = CCTE_Padilla_ZF_Score.Spine: CCTE's 144 Hour Post-fertilization zebrafish Assay Score for Spine Malformation, Padilla Lab (AID 2284407)
Outline: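 Spine malformation scored at 6 dpf by two independent blinded observers under stereomicroscope, after static sealed exposure from 6–8 hpf at 26C in Hanks' solution with rinse on 5 dpf. Positive-direction fit against DMSO control.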

[7] = CCTE_Padilla_ZF_Score.Swim_bladder: CCTE's 144 Hour Post-fertilization zebrafish Assay Score for Swim Bladder Malformation, Padilla Lab (AID 2284408)
Outline: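 Swim bladder inflation scored at 6 dpf by two blinded observers under a stereo microscope. Exposure ran from 6–8 hpf in sealed wells of 10% Hanks' at 26C, with rinsing at 5 dpf; DMSO served as baseline.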

[8] = CCTE_Padilla_ZF_Score.Position: CCTE's 144 Hour Post-fertilization zebrafish Assay Score for Position, Padilla Lab (AID 2284409)
Outline: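 Wild-type zebrafish embryos (with chorions) exposed singly from 6–8 hpf in sealed wells of Hanks' solution at 26C, rinsed at 5 dpf. At 6 dpf, blinded assessors scored abnormal water-column position by brightfield stereomicroscopy, relative to DMSO.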

[9] = CCTE_Padilla_ZF_Score.Living: CCTE's 144 Hour Post-fertilization zebrafish Assay Score for Viability, Padilla Lab (AID 2284410);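 further: larval death at 6 dpf judged by absent heartbeat or coagulation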
Outline: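 Mortality at 6 dpf, judged as absent heartbeat or coagulation by two blinded observers, after sealed static exposure beginning at 6–8 hpf at 26C. Larvae were rinsed free of chemical at 5 dpf, and activity was fitted relative to DMSO.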

[10] = CCTE_Padilla_ZF_Score.General: CCTE's 144 Hour Post-fertilization zebrafish Assay Score for General Malformation, Padilla Lab (AID 2284411)
Outline: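 Malformation, death and hatching were scored at 6 dpf by two blinded observers under a stereo microscope. Embryos were dosed singly from 6-8 hpf in sealed plates of 10% Hanks' at 26C and rinsed on 5 dpf; DMSO baseline.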

[11] = CCTE_Padilla_ZF_Score.Tail: CCTE's 144 Hour Post-fertilization zebrafish Assay Score for Tail Malformation, Padilla Lab (AID 2284414)
Outline: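 Tail malformations were scored at 6 dpf by two blinded assessors under a stereo microscope. Chorionated embryos had been exposed from 6-8 hpf in sealed wells of 10% Hanks' at 26 C, then rinsed free of chemical at 5 dpf.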

[12] = CCTE_Padilla_ZF_Score.Blood_pooling: CCTE's 144 Hour Post-fertilization zebrafish Assay Score for Blood Pooling, Padilla Lab (AID 2284415)
Outline: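 Blood pooling was scored at 6 dpf under a stereo microscope by two blinded assessors, fitted upward against DMSO. Single embryos were dosed at 6–8 hpf in 10% Hanks', kept sealed at 26C (14:10 h cycle) and rinsed at 5 dpf.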

[13] = CCTE_Padilla_ZF_Score.Any: CCTE's 144 Hour Post-fertilization zebrafish Assay Score for Any Mortality or Malformation, Padilla Lab (AID 2284416)
Outline: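 Wild-type zebrafish embryos with chorions, one per well in 10% Hanks' from 6–8 hpf, dosed in sealed plates at 26 C, 14:10 h light:dark; rinsed at 5 dpf; blinded scoring at 6 dpf for death or malformation, versus DMSO.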

Measured: outcome

O=C(CC(=O)C(F)(F)F)C(F)(F)F
inactive: all assays above
